Screening data: PubChem, Fisher Drug Discovery Resource Center
Rows were chosen to be rich in hits. Some 0.3% of all compounds tested hit in one or more screens of this group.
mcGAS inh – blocks mouse cGAS activity. inhibition, % at 12.5 µM. 0.15% of 160,000 active. AID 1259399. recombinant cGAS, Kinase-Glo ATP depletion luminescence. Q8C6L5;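 further: 0% = negative control wells and 100% = reference inhibitor with no enzyme activity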
hcGAS lum – inhibitors of human cGAS | recombinant h-cGAS, ATP depletion, Kinase-Glo luminescence | 0.081% of 290,000 active | AID 1259398 | Q8N884 | inhibition, % at 12.5 µM;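 further: 0% = vehicle reaction and 100% = reaction without DNA for no activity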
Target sequence (Q8N884 whole entry, looked up): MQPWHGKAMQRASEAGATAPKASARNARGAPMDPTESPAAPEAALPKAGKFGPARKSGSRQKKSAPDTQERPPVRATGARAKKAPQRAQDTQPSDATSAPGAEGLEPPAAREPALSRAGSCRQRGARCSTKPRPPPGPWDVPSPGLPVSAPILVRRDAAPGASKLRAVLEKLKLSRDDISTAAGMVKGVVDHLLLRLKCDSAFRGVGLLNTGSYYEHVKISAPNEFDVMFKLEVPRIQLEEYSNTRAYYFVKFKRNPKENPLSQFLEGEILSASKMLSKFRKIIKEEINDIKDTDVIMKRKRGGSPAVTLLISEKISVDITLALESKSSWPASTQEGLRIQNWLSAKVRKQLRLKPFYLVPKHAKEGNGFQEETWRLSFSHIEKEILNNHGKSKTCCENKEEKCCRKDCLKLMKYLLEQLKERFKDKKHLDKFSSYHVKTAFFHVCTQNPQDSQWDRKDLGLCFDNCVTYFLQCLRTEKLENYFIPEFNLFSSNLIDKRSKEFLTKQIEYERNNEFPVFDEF
NPYLR7 ag – activates Aedes aegypti NPYLR7 receptor | HEK293T NPYLR7/Galpha15, GCaMP6s calcium fluorescence | activation, % at 10 µM | 0.15% of 270,000 active | AID 1259423; in the data active means activation above about 40%;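 further: 0% = vehicle and 100% = reference agonist at the receptor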
The depositor's hits bear a star; nt = not tested or not shown; ! = a repeat was not active. Unless noted, no stated cut-off is given here; in the data, active means inhibition above about 40%; inactive means the rest.

SMILES	mcGAS inh	hcGAS lum	NPYLR7 ag
COc1ccc(CNC(=O)c2sc3nc4c(c(C(F)(F)F)c3c2N)CN(C(C)=O)CC4)cc1	nt	-5	-7
COc1ccc2c(c1OC)C(=O)N(c1cccc(Cl)c1)C2=O	nt	-7	10
CC(N)C(=O)Nc1nnc(-c2ccccc2)s1 (configuration not stated)	-5	-6	-7
O=c1nc2sc3[nH]c(=O)sc3cc-2s1	46*	6	244*
c1ccc2c(-c3cc(NC4CCNCC4)nc4[nH]ccc34)n[nH]c2c1	-11	19	24
CCc1nc(N=C(N)N)nc2cc(C)ccc12	nt	4	62*
OC[C@H]1OC([S-])[C@H](O)[C@@H](O)[C@@H]1O.[Au+] (some centres not stated)	57*	68*	-8
OC[C@@H](O)C(O[C@@H]1O[C@H](CO)[C@H](O)[C@H](O)[C@H]1O)[C@H](O)[C@@H](O)CO (some centres not stated)	nt	-4	nt
CC(C(=O)O)N1C(=O)/C(=C/c2ccc([N+](=O)[O-])cc2)SC1=S (configuration not stated)	39	-1	-2
CN(Cc1ccccc1)C1=CC2=CC(=C(C#N)C#N)CCC2CC1 (configuration not stated)	nt	-3	118*
Cc1cc(-c2ccco2)nc2cc3c(cc12)OCO3	nt	1	0
O=C(C1CC=CCC1)N1CCc2onc(-c3ccc(C(F)(F)F)cc3)c2C1 (configuration not stated)	-17	-7	11
COCc1cc(C)nc(OCC(=O)N/N=C\c2cc(I)c(O)c(I)c2)c1C#N	58*	19	1
CCN1CCc2c(sc(NC(=O)c3ccc(OC)cc3)c2-c2nc3ccccc3s2)C1	-3	0	10
CCOCCCN1COc2ccc3c(c2C1)O/C(=C\c1cccc(OC)c1OC)C3=O	-6	-3	22
COc1ccc(/C=C2\Oc3cc(OCC(N)=O)ccc3C2=O)cc1	nt	-1	3
O=C(c1cccnc1Cl)N1CCOC(COCc2ccccc2F)C1 (configuration not stated)	-8	-5	51*
CC(C)(C)c1ccc(S(=O)(=O)Nc2cc(Sc3ncn[nH]3)c(O)c3ccccc23)cc1	14	-8	-7
O=C(CSc1nc(=O)n(CCCO)c2c1CCC2)Nc1cccc(F)c1	-5	-6	-10
c1ccc(CNc2nc(NCCc3ccncc3)c3sccc3n2)cc1	nt	-11	59*
O=C(c1ccco1)N1CCC(Cc2ccc(C(F)(F)F)cc2)CC1	-5	0	14
CNc1ccc(-c2ccc(OC)nc2)cn1	nt	-17	2
C=CCNC(=O)C(=O)NCc1ccco1	-4	-3	13
COc1ccc(C(=O)Nc2ccc(C#N)cc2)cc1F	nt	-7	2
Cc1nc(CCNC(=O)c2cc(C(C)C)on2)sc1C	nt	-4	0
SMILES	mcGAS inh	hcGAS lum	NPYLR7 ag
O=C(CCl)Nc1ccc2c(c1)C(=O)c1ccccc1C2=O	57*	2	2
O=C(NCC1CCCN(Cc2ccncc2)C1)C1(C(F)(F)F)CC1 (configuration not stated)	nt	-2	-5
CC(=O)Nc1ccc(S(=O)(=O)Oc2ccc(CN(CC(C)C)C(=O)c3cccc(F)c3)cc2)cc1	-5	-15	13
C(/C=C/CC=Nc1ccccc1)=Nc1ccccc1	-7	-5	66*
O=C1c2c(O)ccc(O)c2C(=O)c2c(NCCNCCO)ccc(NCCNCCO)c21	76*	42*!	-5
COC(=O)c1cc(Cl)c2c(c1)CC(CNC(=O)COc1ccccc1)O2 (configuration not stated)	-7	-6	nt
C=CCOc1c(I)cc(/C=N\NC(=O)COc2nc(C)cc(COC)c2C#N)cc1I	-1	3	-2
OC[C@H]1O[C@@H](n2cnc3c(NCc4ccco4)ncnc32)[C@H](O)[C@@H]1O	-4	-2	7
CN(C(=O)C1=NCC(=O)N(c2ccccc2)N1)C1CCCCC1	nt	-8	-2
Fc1ccc(Nc2nc(-c3ccc(Cl)cc3)nc3ccccc23)cc1	-3	1	18
CC(C(=O)O)N1C(=O)/C(=C\c2ccc(O)cc2)SC1=S (configuration not stated)	2	0	62*
Fc1cccc(-c2cnnc(NCCC3=CCCCC3)n2)c1	nt	-8	5
O=C(NCC1Cc2cccc(F)c2O1)c1ccc(F)cc1 (configuration not stated)	-4	-1	5
COCCN(CC(=O)Nc1nc(CC(=O)NCCc2ccccc2)cs1)C(=O)c1ccccc1	-4	-6	-11
CO[C@H]1C(=O)N(C)C2(CCN(C(=O)c3ccccc3)CC2)[C@@H]1C(=O)Nc1ccccc1	-5	1	23
CSC(=S)N/N=C(/c1ccccc1)c1ccccn1	6	64*	-1
COc1cccc(C=CC(=O)c2ccc(OC)c(OC)c2)c1	39	-7	-1
O=C1/C(=C/c2cccc(F)c2)Oc2c1ccc(O)c2CN1CCN(CCO)CC1	2	9	57*
CCNc1ccc(OC)nc1	nt	0	55*
O=c1oc2c(CN3CCN(CCO)CC3)c(O)ccc2cc1-c1ccc(Cl)cc1	-7	-8	7
CCN(CC)CCNc1ccc(CO)c2sc3ccccc3c(=O)c12	nt	54*!	-4
N#CC1C(=N)Oc2cc(O)ccc2C1c1ccc(Br)cc1 (configuration not stated)	nt	-2	0
N#CC1C(=N)Oc2cc(O)ccc2C1c1ccncc1 (configuration not stated)	-1	-8	85*
O=C(COc1ccccc1)N1CCCC(CNS(=O)(=O)c2cccs2)C1 (configuration not stated)	-2	-8	57*!
COC(=O)C1=C(C)NC(C)=C(C(=O)OC)C1c1ccccc1[N+](=O)[O-]	51*	17	14
SMILES	mcGAS inh	hcGAS lum	NPYLR7 ag
N#CC(C(=N)C(C#N)C#N)=C(C=Cc1cccs1)C1CC1	-2	-4	0
O=C(Cn1nc2c(c1NC(=O)c1ccco1)CSC2)NCCc1ccccc1	2	0	3
CCN(CC)c1ccc(/C=C2\SC(=S)N(CC(=O)O)C2=O)c(O)c1	-9	-18	93*
Cc1nc(CN2CCN(C(=O)c3oc4c(C)c(C)ccc4c3C)CC2)cs1	nt	-9	11
COc1ccc(NC(=O)Cn2ncnc2-c2ccccc2Cl)cc1	nt	-4	4
COc1cccc2c1C(=O)c1c(O)c3c(c(O)c1C2=O)C[C@@](O)(C(=O)CO)C[C@@H]3OC1C[C@H](N)[C@H](O)[C@H](C)O1 (some centres not stated)	nt	57*	nt
N#CC=CN1CCc2ccccc2C1	nt	-3	1
CCOC(=O)c1cc(C(=O)OCC)c2c(C)cc(C)cc(C)c1-2	nt	-27	-7
CC(C)(C)C(=O)Nc1ccnn1C1CCN(C(=O)Cc2cccc3ccccc23)CC1	nt	-1	6
Cc1ccc(C=C(C#N)S(=O)(=O)c2ccc(Br)cc2)o1	nt	-6	5
CNC(=O)[C@@H]1[C@@H](OC(N)=O)C(=O)N(C)C12CCN(C(=O)c1cc(C)oc1C)CC2	-4	0	9
